CYP2C19 activ: activators of human cytochrome P450 2C19. P33261. recombinant CYP2C19, luciferin-H EGE luminescence; stronger effect = higher value; 0 = fully inhibited enzyme, 1 = untreated enzyme. activation factor at 5 µM. 96,000 tested, under 10 active;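 active = activation factor of at least 2 at 5 µM in the primary screen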;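 note: 0 = wells with 2.5 mM tranylcypromine and 1 = vehicle-only wells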
Target sequence (P33261 whole entry, looked up): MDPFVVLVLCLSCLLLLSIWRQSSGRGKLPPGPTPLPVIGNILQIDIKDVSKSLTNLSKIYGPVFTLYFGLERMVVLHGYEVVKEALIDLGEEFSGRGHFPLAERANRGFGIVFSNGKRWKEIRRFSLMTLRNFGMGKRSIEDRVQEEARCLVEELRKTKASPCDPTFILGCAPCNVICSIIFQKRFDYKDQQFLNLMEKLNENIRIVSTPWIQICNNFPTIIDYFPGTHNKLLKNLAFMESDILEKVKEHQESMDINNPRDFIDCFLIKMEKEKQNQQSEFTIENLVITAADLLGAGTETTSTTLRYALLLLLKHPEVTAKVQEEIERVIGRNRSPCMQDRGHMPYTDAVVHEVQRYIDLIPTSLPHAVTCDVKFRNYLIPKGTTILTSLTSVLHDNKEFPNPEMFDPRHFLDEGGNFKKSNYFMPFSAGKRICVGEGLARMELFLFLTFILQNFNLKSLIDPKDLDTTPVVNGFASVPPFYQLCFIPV
CYP2C9 inhib: blocks human cytochrome P450 2C9; CYP2C9 Supersomes, luciferin-H conversion, luminescence; AID 777; 96,000 tested, 20% active; inhibition, % at 5 µM;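 active = blocking of liver enzyme CYP2C9 beyond about 50% at 5 µM, limit read from the data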
CYP2C19 inhib: human CYP2C19 inhibition | inhibition, % at 5 µM | P33261 | 96,000 tested, 21% active | CYP2C19 Supersomes, luciferin-H EGE luminescence, 30 min;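 active = CYP2C19 inhibition above a set limit at 5 µM in the primary screen, cut at about 50% in these data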;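 note: plate controls were negative control wells for no effect and 2.5 mM tranylcypromine positive control for full effect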
CYP2C9 act: increases human cytochrome P450 2C9 activity | P11712 | 96,000 tested, 1.4% active | activation factor at 5 µM | AID 1024 | recombinant CYP2C9, luciferin-H conversion, luminescence; stronger effect = higher value; factor 1 = untreated enzyme, 0 = blocked;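 active = activation factor of 2 or more for CYP2C9 at a 5 µM dose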;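 note: 0 = sulfaphenazole-blocked wells and 1 = vehicle-only wells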
Cav3 T inh: human Cav3.2 channel inhibition, primary screen. AID 449739. O95180. Cav3.2-expressing cells, Fluo-4 calcium fluorescence FDSS; stronger effect = lower value. 100,000 tested, 4% active. B-score at 10 µM;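 active = single-dose well whose peak fluorescence ratio is a statistical outlier from its plate by either plate-standardised score or position-corrected B-score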
An asterisk follows results filed as active; . = no result given. A selection: hits, their analogues and other compounds. The true share with any hit is near 27%.

SMILES | CYP2C19 activ | CYP2C9 inhib | CYP2C19 inhib | CYP2C9 act | Cav3 T inh
O=C1CC(c2ccccc2)CCc2sccc2N1 (stereo unspecified) | 0.3 | 26.3 | 65.8* | 0.7 | -0.861
O=C(c1ccc(Cn2cc([N+](=O)[O-])cn2)o1)N1N=C(C(F)F)CC1(O)C(F)F (stereo unspecified) | 0.6 | 61.9* | 37.6 | 0.4 | 0.0344
O=C(CSc1nc2c(c(=O)n1-c1ccc(Br)cc1)SCC2)Nc1nccs1 | 0.4 | 26.6 | 61.1* | 0.7 | .
Cc1c(NC(=O)/C=C/c2cn(-c3ccccc3)nc2-c2ccccc2)c(=O)n(-c2ccccc2)n1C | 0.9 | 36.6 | 13.3 | 0.6 | -4.54*
C=CCN(C(=O)CCC(=O)Nc1cc(C)on1)C(C(=O)NC1CCCC1)c1cccnc1 (stereo unspecified) | 0.6 | 67.8* | 44.8 | 0.3 | -0.824
O=C1CC2C(CC(OC(=O)c3ccc(-c4ccccc4)cc3)C2CO)O1 (stereo unspecified) | 0.5 | 71.8* | 48.4 | 0.3 | .
COC(=O)c1ccccc1NC(=O)c1cc(OC)cc(OC)c1 | 0.8 | -19.4 | 16.7 | 1.2 | .
O=C1CC(SCCc2nc3ccccc3[nH]2)C(=O)N1c1ccc(Cl)cc1 (stereo unspecified) | 0.8 | 35.8 | 19.7 | 0.6 | -6.55*
Cc1ccc(-c2nnn(CC(=O)NC3CCCc4ccccc43)n2)cc1 (stereo unspecified) | 0.7 | 15.8 | 28.7 | 0.8 | -2.21
CCOC(=O)c1cc2c(ccn2C)n1Cc1ccccc1C | 0.6 | 12.3 | 35.1 | 0.9 | -1.66
COCCSc1nc2sc3c(c2c(=O)n1-c1ccccc1)CCN(C)C3 | 0 | 33.2 | 98.2* | 0.7 | 1.48
Cc1c(NC(=O)c2cc(-c3cccs3)on2)c(=O)n(-c2ccccc2)n1C | 0.9 | 10.1 | 6.6 | 0.9 | -0.696
O=C(COC(=O)C1CCN(C(=O)c2ccc(Cl)cc2)CC1)c1ccco1 | 0.6 | 30.6 | 36.9 | 0.7 | 0.327
CCc1cc2c(NCC3CCCO3)ncnc2s1 (stereo unspecified) | 0.8 | 20.7 | 17.2 | 0.8 | 0.404
Cc1cc(C)c(S(=O)(=O)n2ccc3ccccc32)c(C)c1 | 0.7 | -17.8 | 30.0 | 1.2 | .
Cc1cccc(NC(=S)NC(=O)/C=C/c2ccco2)n1 | 0.5 | 54.8* | 49.7 | 0.5 | 1.59
Cc1ccc(Cn2nnc3c(=O)[nH]c(C(=O)NCc4ccco4)nc32)cc1 | 1 | 4.1 | 0.9 | 1 | -0.798
NC1CCN(c2cccc(Cl)n2)CC1 | . | . | . | . | 1.22
O=C(CCCSc1nc2ccccc2s1)NCc1ccco1 | 0.2 | -24.1 | 75.8* | 1.2 | -1.34
COc1ccc2[nH]c(C)c(CN3CCC(C)CC3)c(=O)c2c1 | 1.2 | -10.7 | -15.2 | 1.1 | -0.64
CCCCNc1cc(C)oc(=O)c1C(C)=O | 1.1 | -13.9 | -12.5 | 1.1 | -0.00171
COC(=O)CSc1nnc(-c2ccncc2)o1 | 1 | -12.4 | 3.1 | 1.1 | -0.411
COc1cccc(C(=O)NCc2cccnc2)c1 | 0.8 | -19.3 | 21.2 | 1.2 | 0.804
CCc1nnc(NC(=O)C2CCCN(S(=O)(=O)c3ccccc3)C2)s1 (stereo unspecified) | 0.4 | 17.7 | 63.9* | 0.8 | -0.0083
CCC(Oc1ccccc1)C(=O)N1CCN(c2ccccn2)CC1 (stereo unspecified) | 0.2 | 85.4* | 79.2* | 0.1 | -1.11
SMILES | CYP2C19 activ | CYP2C9 inhib | CYP2C19 inhib | CYP2C9 act | Cav3 T inh
COc1ccc(C(c2nnnn2C(C)(C)C)N2CCN(c3nc4ccccc4s3)CC2)cc1 (stereo unspecified) | 0.8 | 63.2* | 18.5 | 0.4 | -5.26*
O=C(Cc1cccs1)NCCc1cn2ccccc2n1 | . | . | . | . | 0.604
CSc1nnc(C2CCCN2)n1C (stereo unspecified) | 1.2 | -21.5 | -17.3 | 1.2 | -0.0967
COc1ccc2c(c1)C(=O)N(c1ccccc1OC)C(=O)C2(C)C | 0.2 | 62.9* | 83.9* | 0.4 | 0.277
Cc1ccc(-c2nc(C#N)c(N3CCCCC3)o2)cc1 | 0.9 | 8.8 | 7.3 | 0.9 | -1.24
COc1ccc(CC(=O)Nc2cccc(C(=O)O)c2C)cc1 | 1 | -15.9 | 0.0 | 1.2 | 0.113
COc1ccc(Cc2nnc(NC(=O)c3ccco3)s2)cc1OC | 1 | 19.2 | 3.8 | 0.8 | 1.02
COc1cccc(-c2csc(N3CCN(C(=S)Nc4cccc(Cl)c4)CC3)n2)c1 | 0.6 | 40.9 | 35.4 | 0.6 | -0.879
CC1Cc2ccccc2N1C(=O)CSc1ncccc1C(=O)O (stereo unspecified) | 1.1 | -12.0 | -10.2 | 1.1 | 0.638
COc1ccc(NC(=O)CSc2nc3ccccc3c(=O)n2CCNC(C)=O)c(OC)c1 | 0.5 | 50.6* | 47.5 | 0.5 | 1.72
Cc1cccc2nc(CSCc3ccco3)cn12 | 0.4 | 0.4 | 63.8* | 1 | -0.01

From PubChem BioAssay
